Assay results: PMC11062922 (Nature Chemical Biology, 2023)
Like-named read-outs stand apart in the source and are kept apart here.

Columns and labels:
RPS6KA4 = settings: read-out: apparent Kd, n = 1
TNIK = settings: read-out: apparent Kd, n = 1
[1] = compound concentrations:100 nM and 1000 nM (sheet 'Lestaurtinib' of Supplementary Table 1),run:Lestaurtinib_02624_R1,Plate:MR020
[2] = compound concentrations:100 nM and 1000 nM (sheet 'Lestaurtinib' of Supplementary Table 1),run:Lestaurtinib_02624_R2,Plate:MR020
[3] = compound concentrations:100 nM and 1000 nM (sheet 'Lestaurtinib' of Supplementary Table 1),run:Lestaurtinib_02724_R3,Plate:MR021
[4] = compound concentrations:100 nM and 1000 nM (sheet 'Lestaurtinib' of Supplementary Table 1),run:Lestaurtinib_02741_R1,Plate:MR023
[5] = compound concentrations:100 nM and 1000 nM (sheet 'Lestaurtinib' of Supplementary Table 1),run:Lestaurtinib_02741_R2,Plate:MR023
[6] = compound concentrations:100 nM and 1000 nM (sheet 'Lestaurtinib' of Supplementary Table 1),run:Lestaurtinib_02741_R3,Plate:MR023
[7] = compound concentrations:100 nM and 1000 nM (sheet 'Lestaurtinib' of Supplementary Table 1),run:Lestaurtinib_02752_R1,Plate:MR025
[8] = compound concentrations:100 nM and 1000 nM (sheet 'Lestaurtinib' of Supplementary Table 1),run:Lestaurtinib_02765_R2,Plate:MR026
[9] = compound concentrations:100 nM and 1000 nM (sheet 'Lestaurtinib' of Supplementary Table 1),run:Lestaurtinib_02766_R2,Plate:MR027
[10] = compound concentrations:100 nM and 1000 nM (sheet 'Lestaurtinib' of Supplementary Table 1),run:Lestaurtinib_02766_R3,Plate:MR027
[11] = compound concentrations:100 nM and 1000 nM (sheet 'Lestaurtinib' of Supplementary Table 1),run:Lestaurtinib_02768_R1,Plate:MR028
[12] = compound concentrations:100 nM and 1000 nM (sheet 'Lestaurtinib' of Supplementary Table 1),run:Lestaurtinib_02768_R3,Plate:MR028

With Lestaurtinib the potency estimated from few doses (RPS6KA4; compound concentrations:100 nM and 1000 nM (sheet 'Lestaurtinib' of Supplementary Table 1),run:Lestaurtinib_02606_R2,Plate:MR019) was 1310 nM, the potency estimated from few doses (RPS6KA4; compound concentrations:100 nM and 1000 nM (sheet 'Lestaurtinib' of Supplementary Table 1),run:Lestaurtinib_02606_R3,Plate:MR019) was 1340 nM and the potency estimated from few doses (RPS6KA4; [1]) was 1570 nM. For the same substance, the potency estimated from few doses (RPS6KA4; [2]) was 952 nM, the potency estimated from few doses (RPS6KA4; compound concentrations:100 nM and 1000 nM (sheet 'Lestaurtinib' of Supplementary Table 1),run:Lestaurtinib_02724_R1,Plate:MR021) was 1570 nM and the potency estimated from few doses (RPS6KA4; compound concentrations:100 nM and 1000 nM (sheet 'Lestaurtinib' of Supplementary Table 1),run:Lestaurtinib_02724_R2,Plate:MR021) was 1150 nM. It also gave a potency estimated from few doses (RPS6KA4; [3]) of 731 nM, a potency estimated from few doses (RPS6KA4; [4]) of 865 nM and a potency estimated from few doses (RPS6KA4; [5]) of 999 nM. The potency estimated from few doses (RPS6KA4; [6]) was 1130 nM, the potency estimated from few doses (RPS6KA4; compound concentrations:100 nM and 1000 nM (sheet 'Lestaurtinib' of Supplementary Table 1),run:Lestaurtinib_02748_R1,Plate:MR024) was 769 nM and the potency estimated from few doses (RPS6KA4; compound concentrations:100 nM and 1000 nM (sheet 'Lestaurtinib' of Supplementary Table 1),run:Lestaurtinib_02748_R3,Plate:MR024) was 638 nM. The potency estimated from few doses (RPS6KA4; [7]) was 1210 nM, the potency estimated from few doses (RPS6KA4; compound concentrations:100 nM and 1000 nM (sheet 'Lestaurtinib' of Supplementary Table 1),run:Lestaurtinib_02765_R1,Plate:MR026) was 1510 nM and the potency estimated from few doses (RPS6KA4; [8]) was 1150 nM. It also gave a potency estimated from few doses (RPS6KA4; compound concentrations:100 nM and 1000 nM (sheet 'Lestaurtinib' of Supplementary Table 1),run:Lestaurtinib_02766_R1,Plate:MR027) of 911 nM, a potency estimated from few doses (RPS6KA4; [9]) of 974 nM and a potency estimated from few doses (RPS6KA4; [10]) of 783 nM. The potency estimated from few doses (RPS6KA4; [11]) was 814 nM, the potency estimated from few doses (RPS6KA4; compound concentrations:100 nM and 1000 nM (sheet 'Lestaurtinib' of Supplementary Table 1),run:Lestaurtinib_02768_R2,Plate:MR028) was 841 nM and the potency estimated from few doses (RPS6KA4; [12]) was 954 nM. For the same substance, the potency estimated from few doses (RPS6KA4; compound concentrations:100 nM and 1000 nM (sheet 'Lestaurtinib' of Supplementary Table 1),run:Lestaurtinib_02795_R2,Plate:MR022) was 1420 nM, the potency estimated from few doses (RPS6KA4; compound concentrations:100 nM and 1000 nM (sheet 'Lestaurtinib' of Supplementary Table 1),run:Lestaurtinib_02802_R2,Plate:MR029) was 865 nM and the potency estimated from few doses (RPS6KA4; compound concentrations:100 nM and 1000 nM (sheet 'Lestaurtinib' of Supplementary Table 1),run:Lestaurtinib_02802_R3,Plate:MR029) was 770 nM. The potency estimated from few doses (RPS6KA4; compound concentrations:100 nM and 1000 nM (sheet 'Lestaurtinib' of Supplementary Table 1),run:Lestaurtinib_02896_R1,Plate:MR030) was 748 nM, the potency estimated from few doses (RPS6KA4; compound concentrations:100 nM and 1000 nM (sheet 'Lestaurtinib' of Supplementary Table 1),run:Lestaurtinib_02896_R2,Plate:MR030) was 1150 nM and the potency estimated from few doses (RPS6KA4; compound concentrations:100 nM and 1000 nM (sheet 'Lestaurtinib' of Supplementary Table 1),run:Lestaurtinib_03172_R1,Plate:MR031) was 1350 nM. It also gave a potency estimated from few doses (RPS6KA4; compound concentrations:100 nM and 1000 nM (sheet 'Lestaurtinib' of Supplementary Table 1),run:Lestaurtinib_03172_R2,Plate:MR031) of 771 nM, a potency estimated from few doses (RPS6KA4; compound concentrations:100 nM and 1000 nM (sheet 'Lestaurtinib' of Supplementary Table 1),run:Lestaurtinib_03252_R2,Plate:MR032) of 1300 nM and a potency estimated from few doses (RPS6KA4; compound concentrations:100 nM and 1000 nM (sheet 'Lestaurtinib' of Supplementary Table 1),run:Lestaurtinib_03260_R3,Plate:MR033) of 1400 nM. It also gave a potency estimated from few doses (TNIK; compound concentrations:100 nM and 1000 nM (sheet 'Lestaurtinib' of Supplementary Table 1),run:Lestaurtinib_02339_R2,Plate:MR001) of 798 nM, a potency estimated from few doses (TNIK; compound concentrations:100 nM and 1000 nM (sheet 'Lestaurtinib' of Supplementary Table 1),run:Lestaurtinib_02364_R2,Plate:MR002) of 206 nM and a potency estimated from few doses (TNIK; compound concentrations:100 nM and 1000 nM (sheet 'Lestaurtinib' of Supplementary Table 1),run:Lestaurtinib_02367_R1,Plate:MR003) of 1130 nM. It also gave a potency estimated from few doses (TNIK; compound concentrations:100 nM and 1000 nM (sheet 'Lestaurtinib' of Supplementary Table 1),run:Lestaurtinib_02367_R2,Plate:MR003) of 460 nM, a potency estimated from few doses (TNIK; compound concentrations:100 nM and 1000 nM (sheet 'Lestaurtinib' of Supplementary Table 1),run:Lestaurtinib_02367_R3,Plate:MR003) of 1930 nM and a potency estimated from few doses (TNIK; compound concentrations:100 nM and 1000 nM (sheet 'Lestaurtinib' of Supplementary Table 1),run:Lestaurtinib_02407_R1,Plate:MR005) of 160 nM. The potency estimated from few doses (TNIK; compound concentrations:100 nM and 1000 nM (sheet 'Lestaurtinib' of Supplementary Table 1),run:Lestaurtinib_02407_R2,Plate:MR005) was 772 nM, the potency estimated from few doses (TNIK; compound concentrations:100 nM and 1000 nM (sheet 'Lestaurtinib' of Supplementary Table 1),run:Lestaurtinib_02407_R3,Plate:MR005) was 136 nM and the potency estimated from few doses (TNIK; compound concentrations:100 nM and 1000 nM (sheet 'Lestaurtinib' of Supplementary Table 1),run:Lestaurtinib_02422_R1,Plate:MR006) was 1750 nM. The potency estimated from few doses (TNIK; compound concentrations:100 nM and 1000 nM (sheet 'Lestaurtinib' of Supplementary Table 1),run:Lestaurtinib_02437_R1,Plate:MR007) was 1310 nM, the potency estimated from few doses (TNIK; compound concentrations:100 nM and 1000 nM (sheet 'Lestaurtinib' of Supplementary Table 1),run:Lestaurtinib_02443_R2,Plate:MR009) was 687 nM and the potency estimated from few doses (TNIK; compound concentrations:100 nM and 1000 nM (sheet 'Lestaurtinib' of Supplementary Table 1),run:Lestaurtinib_02473_R1,Plate:MR010) was 165 nM. It also gave a potency estimated from few doses (TNIK; compound concentrations:100 nM and 1000 nM (sheet 'Lestaurtinib' of Supplementary Table 1),run:Lestaurtinib_02482_R1,Plate:MR011) of 994 nM, a potency estimated from few doses (TNIK; compound concentrations:100 nM and 1000 nM (sheet 'Lestaurtinib' of Supplementary Table 1),run:Lestaurtinib_02487_R2,Plate:MR012) of 159 nM and a potency estimated from few doses (TNIK; compound concentrations:100 nM and 1000 nM (sheet 'Lestaurtinib' of Supplementary Table 1),run:Lestaurtinib_02487_R3,Plate:MR012) of 481 nM. It also gave a potency estimated from few doses (TNIK; compound concentrations:100 nM and 1000 nM (sheet 'Lestaurtinib' of Supplementary Table 1),run:Lestaurtinib_02496_R2,Plate:MR013) of 764 nM, a potency estimated from few doses (TNIK; compound concentrations:100 nM and 1000 nM (sheet 'Lestaurtinib' of Supplementary Table 1),run:Lestaurtinib_02496_R3,Plate:MR013) of 887 nM and a potency estimated from few doses (TNIK; compound concentrations:100 nM and 1000 nM (sheet 'Lestaurtinib' of Supplementary Table 1),run:Lestaurtinib_02566_R1,Plate:MR014) of 845 nM. It also gave a potency estimated from few doses (TNIK; compound concentrations:100 nM and 1000 nM (sheet 'Lestaurtinib' of Supplementary Table 1),run:Lestaurtinib_02566_R2,Plate:MR014) of 581 nM, a potency estimated from few doses (TNIK; compound concentrations:100 nM and 1000 nM (sheet 'Lestaurtinib' of Supplementary Table 1),run:Lestaurtinib_02572_R3,Plate:MR015) of 52 nM and a potency estimated from few doses (TNIK; compound concentrations:100 nM and 1000 nM (sheet 'Lestaurtinib' of Supplementary Table 1),run:Lestaurtinib_02577_R2,Plate:MR016) of 582 nM. For the same substance, the potency estimated from few doses (TNIK; compound concentrations:100 nM and 1000 nM (sheet 'Lestaurtinib' of Supplementary Table 1),run:Lestaurtinib_02577_R3,Plate:MR016) was 885 nM, the potency estimated from few doses (TNIK; compound concentrations:100 nM and 1000 nM (sheet 'Lestaurtinib' of Supplementary Table 1),run:Lestaurtinib_02584_R1,Plate:MR017) was 680 nM and the potency estimated from few doses (TNIK; compound concentrations:100 nM and 1000 nM (sheet 'Lestaurtinib' of Supplementary Table 1),run:Lestaurtinib_02584_R2,Plate:MR017) was 717 nM. It also gave a potency estimated from few doses (TNIK; compound concentrations:100 nM and 1000 nM (sheet 'Lestaurtinib' of Supplementary Table 1),run:Lestaurtinib_02584_R3,Plate:MR017) of 641 nM, a potency estimated from few doses (TNIK; compound concentrations:100 nM and 1000 nM (sheet 'Lestaurtinib' of Supplementary Table 1),run:Lestaurtinib_02601_R1,Plate:MR018) of 756 nM and a potency estimated from few doses (TNIK; compound concentrations:100 nM and 1000 nM (sheet 'Lestaurtinib' of Supplementary Table 1),run:Lestaurtinib_02601_R2,Plate:MR018) of 146 nM. The potency estimated from few doses (TNIK; [1]) was 562 nM, the potency estimated from few doses (TNIK; [2]) was 154 nM and the potency estimated from few doses (TNIK; [3]) was 507 nM. The potency estimated from few doses (TNIK; [4]) was 208 nM, the potency estimated from few doses (TNIK; [5]) was 627 nM and the potency estimated from few doses (TNIK; [6]) was 536 nM. The potency estimated from few doses (TNIK; [7]) was 708 nM, the potency estimated from few doses (TNIK; compound concentrations:100 nM and 1000 nM (sheet 'Lestaurtinib' of Supplementary Table 1),run:Lestaurtinib_02752_R2,Plate:MR025) was 671 nM and the potency estimated from few doses (TNIK; [8]) was 797 nM. For the same substance, the potency estimated from few doses (TNIK; compound concentrations:100 nM and 1000 nM (sheet 'Lestaurtinib' of Supplementary Table 1),run:Lestaurtinib_02765_R3,Plate:MR026) was 836 nM, the potency estimated from few doses (TNIK; [9]) was 806 nM and the potency estimated from few doses (TNIK; [10]) was 130 nM. The potency estimated from few doses (TNIK; [11]) was 142 nM, the potency estimated from few doses (TNIK; [12]) was 785 nM and the potency estimated from few doses (TNIK; compound concentrations:100 nM and 1000 nM (sheet 'Lestaurtinib' of Supplementary Table 1),run:Lestaurtinib_02795_R1,Plate:MR022) was 573 nM.
